Bioassay records as filed in PubChem BioAssay.
uPA generation = blocks generation of uPA at the cell surface; cell surface uPA generation assay, qHTS; Potency, µM (titrated, usually from 38.3 µM), for inactives: at the top dose activity change, negative = inhibition, hits mostly inhibitors; hit rate 0.31% among 330,000; active = well fitted inhibition curve with a large enough effect; inconclusive = small, poorly fitted or top-dose-only effect; inactive = no such curve, though single readings can be large or run the other way; tested in mouse RAW 264.7 cells; also: potency is read from the fitted curve at half-maximal effect; nearly all actives have a fitted effect of over 55% in size
HT1080 IDH1KD tx = HT-1080 IDH1 knockdown cell toxicity (counter line). AID 686971. HT-1080 IDH1 knockdown viability, ATP luminescence, 48 h. Potency, µM (titrated, usually from 46.1 µM), for the others: at the top dose activity, negative = toxicity, hits mostly cytotoxic. hit rate 2% among 360,000;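 also: potency is read from the fitted curve at half-maximal effect; 0% = DMSO wells and -100% = cell-free medium wells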
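Cytotoxicity counter-line: IDH1KD HT-1080, 48 h, CellTiter-Glo. Curves classed by r2, magnitude and activity.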
IL1B secr inh = blocks inflammasome-driven IL-1 beta release. hit rate 4.7% among 360,000. THP-1 LPS/ATP IL-1B secretion, AlphaLISA, 16 h; hits give low values. activity change, % at 57.5 µM; in the data active = activity change below about -50%; inconclusive = mostly about -30% to -49%
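Secreted IL-1B measured by AlphaLISA bead assay after 16 h compound exposure of THP-1 cells; compounds (final up to 57.5 uM) added 1 h before LPS (250 ng/mL) and ATP (1.25 mM) stimulation; lower signal means less secretion.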
HT1080NT lethal = kills 2HG-producing HT-1080-NT fibrosarcoma cells. HT-1080-NT fibrosarcoma viability, CellTiter-Glo ATP luminescence, 48 h. Potency, µM (titrated, usually from 46.1 µM), for inactives: top-dose activity, negative = less viability, hits mostly cytotoxic. hit rate 1.6% among 360,000. AID 686970;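 also: NT is the 2HG producing partner of a matched IDH1 knockdown line; potency is read from the fitted curve at half-maximal effect; 0% = DMSO-treated cells and -100% = media-only wells without cells; nearly all actives have a fitted effect of over 55% in size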
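Compounds were tested in concentration-response format on HT-1080-NT cells for 48 hours at 37 degrees C. Cell viability came from CellTiter-Glo luminescence; curves were classified by r2, response magnitude and activity.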
DT40 TDP1 CPT = growth inhibition of DT40 Tdp1-/-;hTDP1 cells with camptothecin (screen for TDP1 inhibitors) | chicken DT40 Tdp1-/-;hTDP1 cells + 20 nM CPT, ATP luminescence, 48 h | Potency, µM (top dose mostly 46.2 µM), inactives show at the top dose activity change, negative = growth inhibition, most hits filed as inhibitors | hit rate 12% among 420,000; also: potency is read from the fitted curve at half-maximal effect; nearly all actives have a fitted effect of over 55% in size
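Cell growth measured by CellTiter-Glo luminescence after a minimum 48 h, 37 C compound exposure with 20 nM CPT in Tdp1-knockout DT40 cells stably expressing hTDP1, seeded 400/well; qHTS titration format.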
DT40 TDP1 no CPT = qHTS for Inhibitors of human tyrosyl-DNA phosphodiesterase 1 (TDP1): qHTS in cells in absence of CPT; DT40 Tdp1-/- hTDP1 cells, no CPT, ATP luminescence, 48 h; Potency, µM (top dose mostly 46.2 µM), without a hit: top-dose activity change, negative = growth inhibition, usual class: inhibitors; hit rate 15% among 420,000; AID 686978, 2013; also: potency is read from the fitted curve at half-maximal effect; nearly all actives have a fitted effect of over 55% in size
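Camptothecin absent (DMSO only). Human TDP1-complemented DT40 knockout cells, 400 cells/well, 37 °C for minimum 48 hr; ATP measured via CellTiter-Glo, 30 min dark incubation, luminescence.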
The depositor's hits bear a star; ? = inconclusive; . = no result shown; [ ] = remark or other dose. Compounds with a hit are over-represented: about 19% of the library has one in this group of screens. Unless noted, calls follow the shape of the dose curve; as a rule, active = well fitted curve in the direction sought with a large enough effect; inconclusive = small, poorly fitted or top-dose-only effect, or another doubt; inactive = no such curve, though single readings can be large; an effect the other way counts as inactive or inconclusive. Unless noted, % is scaled to controls: 0 for no effect and ±100 for the full control effect.

SMILES	uPA generation	HT1080 IDH1KD tx	IL1B secr inh	HT1080NT lethal	DT40 TDP1 CPT	DT40 TDP1 no CPT
CC(C)c1ccc(C2=CC(c3ccc(C(C)C)cc3)n3nnnc3N2)cc1 (centres undefined)	.	.	.	.	15µM*	15µM*
CC(c1ccccc1)N(C)C(=O)CSc1nnc(C2CC2)n1C1CC1 (centres undefined)	-1%	14%	-3	9%	3%	21%
COc1cccc(CNC(=S)Nc2cc(C)ccc2C)c1	-4%	-1%	-16	2%	18µM*	26µM*
CCC(=O)Nc1ccc(C(=O)OCc2ccccc2)cc1	1%	0%	-2	0%	-20%	-1%
Nc1nc(=S)c2snnc2[nH]1	.	.	.	.	11µM*	16µM*
COc1cccc(S(=O)(=O)Nc2ccc3c(c2)C(=O)N(C)C[C@H](OC)[C@H](C)CN[C@@H](C)CO3)c1	.	13%	16	20%	7%	-4%
Cc1cc(C)c2c(=O)n(CC(=O)Nc3ccc(Br)c(C)c3)sc2n1	3%	1%	8	0%	8.2µM*	9.2µM*
Cc1ccccc1OCc1nnc(SCc2cc(=O)c3ccc(C)c(C)c3[nH]2)n1C	.	.	.	.	?	16µM*
CCCN(CCC)CC(O)Cn1cc(/C=C/C(=O)c2cccs2)c2ccccc21 (centres undefined)	?	-1%	-104*	-7%	18µM*	?
CCSc1ccc(-c2cccc([N+](=O)[O-])c2)nn1	1%	3%	-3	-4%	12%	-19%
COc1ccccc1NC(=O)c1oc2ccccc2c1NC(=O)C1CCCCC1	.	.	.	.	-23%	?
O=C(c1[nH]c(C(F)(F)F)nc1-c1ccccc1)N1CCOCC1	.	14%	12	29%	1%	-14%
CCN(CC)c1ccc(/C=N/NC(=O)CNC(=O)C2COc3ccccc3O2)c(O)c1 (centres undefined)	-10%	?	87	?	5.8µM*	3.3µM*
COc1ccc(CN(C)S(=O)(=O)c2nnc(NC(=O)c3cccc(F)c3)s2)cc1	-1%	?	29	?	-17%	?
CNCC(=O)N(CC(C)C)c1c(N)n(CC(C)C)c(=O)[nH]c1=O	-2%	22%	0	15%	18%	24%
Cc1c(C(=O)N2CCOCC2)sc(NC(=O)CCl)c1C#N	-6%	12µM*	-22	13µM*	13µM*	12µM*
CCC(=O)O[C@]1(C(=O)CCl)[C@@H](C)C[C@H]2[C@@H]3C[C@H](F)C4=CC(=O)C=C[C@]4(C)[C@@]3(F)[C@@H](O)C[C@@]21C	.	.	.	.	?	19µM*
CN1CCc2c(sc3c2C(=O)NC(c2cn(Cc4ccccc4)c4ccccc24)N3)C1 (centres undefined)	8%	-17%	?	-1%	21µM*	23µM*
O=S(=O)(CCOc1ccccc1)c1nc2ccccc2[nH]1	-6%	?	-26	?	?	23µM*
CC(C)S(=O)(=O)N1CCCC(c2cc(C(=O)NCc3ccccc3)no2)C1 (centres undefined)	.	9%	-14	18%	-3%	-11%
C/C(=N\NC(=O)c1ccccc1Cl)c1ccccn1	?	?	117	?	2.9µM*	2.9µM*
COc1ccc(NC(=O)C2CCCN2S(=O)(=O)c2ccc3c(c2)CCC(=O)N3)c(OC)c1 (centres undefined)	11%	-6%	-15	3%	13µM*	16µM*
CC(=O)Oc1ccc(C23c4ccccc4C2(OC(C)=O)c2cc(OC(C)=O)ccc23)cc1 (centres undefined)	-13%	7.3µM*	-93*	7.3µM*	23µM*	?
CC(=C(CCOC(=O)C(C)C)SSC(CCOC(=O)C(C)C)=C(C)N(C=O)Cc1cnc(C)nc1N)N(C=O)Cc1cnc(C)nc1N	.	.	.	.	-20%	-20%
CCOC(=O)N1CCC(N(C(=O)Nc2cccc(OC)c2)C(C)CC)CC1 (centres undefined)	-4%	-1%	16	-27%	21µM*	10µM*
SMILES	uPA generation	HT1080 IDH1KD tx	IL1B secr inh	HT1080NT lethal	DT40 TDP1 CPT	DT40 TDP1 no CPT
COc1ccc(NC(=O)c2cc3c(=O)n(Cc4cccs4)ccc3nc2C)c(OC)c1	.	.	.	.	16µM*	?
ClC1=CN(C2=NCCC2)CC1	.	4%	13	15%	0%	-6%
Cc1cc(-c2ccc3ccccc3c2)n2ncnc2n1	?	12%	5	10%	-3%	14%
O=C(Nc1ccccc1)N1CC2(CCN(C(=O)c3ccncc3)CC2)C1	.	.	.	.	-5%	7%
O=C(/C=C/c1ccccc1)NC(=S)Nc1ccc(N2CCOCC2)c(Cl)c1	13%	17%	5	21%	?	?
COc1cc(NC(=O)C2CC(c3c(F)cccc3Cl)=NO2)c(OC)cc1Cl (centres undefined)	12%	-26%	24	-28%	?	?
Cc1cc(OC(C)C(=O)NCc2ccccn2)c2c(C)c(C)c(=O)oc2c1 (centres undefined)	-19%	3%	55	23%	3%	1%
Cc1cccc(NC(=O)c2nc[nH]c2C(=O)N[C@@H](Cc2ccccc2)C(=O)OC(C)(C)C)c1	?	?	-58*	?	?	?
COc1cc(C2C(C#N)=C(N)N(c3cccnc3)C3=C2C(=O)CCC3)ccc1O (centres undefined)	4%	26%	-59*	2%	-1%	-1%
O=C(/C=C/c1ccc(Cl)cc1)Nc1cc(S(=O)(=O)N2CCOCC2)ccc1N1CCOCC1	-9%	-15%	?	-1%	?	?
CCCc1cc(=O)[nH]c(SCC(=O)Nc2cc(S(=O)(=O)N3CCCCC3)ccc2C)n1	?	15µM*	0	10µM*	-20%	13%
Cn1cc(CN2CCc3ccccc3C2)c2ccccc21	.	?	-16	-5%	9.2µM*	?
CC1=C(C(=O)Nc2ccc(C)cc2C)C(c2cc(Br)ccc2F)n2ncc(C(=O)Nc3ccc(C)cc3)c2N1 (centres undefined)	.	.	.	.	?	12µM*
CC(C)[C@H](NC(=O)c1ccccc1F)C(=O)Nc1ccc(F)c(F)c1	14%	-6%	24	4%	5%	-12%
Cc1ccc(CN(Cc2ccco2)C(=O)COc2cc(C)c(Cl)c(C)c2)cc1	.	.	.	.	21µM*	13µM*
O=C(c1ccoc1)N1CCC2(CC1)Oc1ccc(Cl)cc1C(=O)C21CC(c2cccnc2)=NO1 (centres undefined)	-2%	3%	-7	2%	-14%	-13%
COc1cc(C(=O)Nc2nc3c(s2)Cc2c(Br)ccc(OC)c2-3)cc(OC)c1OC	.	.	.	.	15µM*	15µM*
COC(=O)c1cc(Br)c(=O)n(CCc2ccccc2)c1	-7%	15%	10	10%	?	-16%
COc1ccccc1NC(=O)c1cccc(NC(=O)c2ccco2)c1	-4%	-4%	-22	7%	-23%	?
